Laboratory results published in PubChem BioAssay (NCI).
Compounds without any hit were thinned out: in the full panel of roughly 79,000, 15% have a hit. Active and inactive are the calls of the source. Cut-off read from the data, not from the text of the source: active = growth inhibition above about 70%; inactive = the rest.

Legend:
[1] = NCI Yeast Anticancer Drug Screen. Data for the rad52 strain (AID 147);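 note: 0% = growth of vehicle-treated control cultures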; conditions: S. cerevisiae rad52 mutant growth inhibition, active compounds read high
In short: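 Here a repair-compromised yeast strain receives each compound; its growth is then quantified and normalised to vehicle-only controls.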

[2] = NCI Yeast Anticancer Drug Screen. Data for the wt1 strain (AID 149);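 note: 0% = growth of vehicle-treated wt1 cultures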; conditions: S. cerevisiae wt1 strain (SPY 50644) growth inhibition, active compounds read high
In short: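 Measured: growth of wt1 yeast under compound versus vehicle treatment, reported as inhibition.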

[3] = NCI Yeast Anticancer Drug Screen. Data for the rad50EPP+ strain (AID 151);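 note: 0% = growth of vehicle-treated control cultures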; conditions: S. cerevisiae rad50 mutant strain, active compounds read high
In short: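 Read-out is yeast growth inhibition relative to vehicle; cells used were the rad50EPP+ strain.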

[4] = NCI Yeast Anticancer Drug Screen. Data for the mgt1 strain (AID 153); conditions: S. cerevisiae mgt1 mutant growth inhibition, active compounds read high
In short: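 Measured: inhibition of mgt1 yeast growth by compound, normalized to vehicle-treated cultures.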

[5] = NCI Yeast Anticancer Drug Screen. Data for the rad50 strain (AID 155);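 note: 0% = growth of vehicle-only cultures of the same strain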; conditions: S. cerevisiae rad50 strain growth inhibition, active compounds read high
In short: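 Growth of the mutant yeast was measured after compound exposure and referenced to vehicle-treated cultures.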

[6] = NCI Yeast Anticancer Drug Screen. Data for the mec2-1 strain (AID 157); conditions: S. cerevisiae mec2-1 strain, active compounds read high
In short: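 Using mec2-1 yeast: add compound, measure growth, express inhibition versus vehicle-treated cultures.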

[7] = NCI Yeast Anticancer Drug Screen. Data for the rad14 strain (AID 159);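 note: 0% = growth of vehicle-treated control cultures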; conditions: S. cerevisiae rad14 strain growth inhibition, active compounds read high
In short: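 Here, inhibition of yeast growth was measured after compound exposure, using a strain with a genetic defect in DNA damage repair and vehicle-treated cultures as the reference.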

[8] = NCI Yeast Anticancer Drug Screen. Data for the sgs1 mgt1 strain (AID 161);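 note: 0% = growth of cultures given vehicle only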; conditions: S. cerevisiae sgs1 mgt1 strain, active compounds read high
In short: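 Yeast cells carrying a defined DNA-repair defect were exposed to test compounds. Growth inhibition was measured relative to vehicle-treated controls.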

[9] = NCI Yeast Anticancer Drug Screen. Data for the CLN2oe strain (AID 163);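 note: 0% = growth of vehicle-only control cultures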; conditions: S. cerevisiae CLN2oe strain, active compounds read high
In short: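 Whole-cell yeast growth assay. A strain engineered for altered cell-cycle control received compound, and inhibition relative to vehicle-treated cultures was recorded.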

[10] = NCI Yeast Anticancer Drug Screen. Data for the cln2 rad14 strain (AID 165);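 note: 0% = growth equal to vehicle treated cultures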; conditions: S. cerevisiae cln2 rad14 strain, active compounds read high
In short: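 Yeast strain cln2 rad14, bearing defects in cell cycle control and DNA repair, serves as the test system; values reflect growth inhibition compared with vehicle.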

[11] = NCI Yeast Anticancer Drug Screen. Data for the bub3 strain (AID 167); conditions: S. cerevisiae bub3 mutant strain, active compounds read high
In short: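 Whole-cell yeast assay. The mutant strain was incubated with compounds, and growth inhibition was determined by comparison with vehicle-treated cells.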

[12] = NCI Yeast Anticancer Drug Screen. Data for the mlh1 strain (AID 171);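 note: 0% = growth of vehicle-treated control cultures of the same strain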; conditions: S. cerevisiae mlh1 strain growth inhibition, active compounds read high
In short: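 A yeast strain with a defined genetic lesion serves as the test organism. Cultures receive compound or vehicle, and growth is measured.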

[13] = NCI Yeast Anticancer Drug Screen. Data for the mlh1 rad18 strain (AID 175); conditions: S. cerevisiae mlh1 rad18 strain growth inhibition, active compounds read high
In short: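 Steps: expose repair-defective yeast to compound; measure growth; express inhibition against vehicle-treated controls.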

[14] = NCI Yeast Anticancer Drug Screen. Data for the rad18 strain (AID 177); conditions: S. cerevisiae rad18 mutant growth inhibition, active compounds read high
In short: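 Measured value is growth inhibition of a yeast strain bearing a DNA repair alteration, referenced to vehicle-treated cells.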

[15] = at 5.0 µM (retest, dose inferred, filed as 0.5)
[16] = at 50.0 µM (retest, dose inferred, filed as 5.0)

Measured: growth inhibition

CN(C)CCNc1ccc2ncn3c4ccc(O)cc4c(=O)c1c23
active: [5]; [16] 86%
inactive: [1]; at 1.2 µM -10% | [1]; at 3.7 µM 3% | [1]; at 11.0 µM 4% | [1]; at 33.0 µM 3% | [1]; at 100.0 µM 30% | [2]; at 1.2 µM -21% | [2]; at 3.7 µM -6% | [2]; at 11.0 µM -21% | [2]; at 33.0 µM 0% | [2]; at 100.0 µM -27% | [3]; at 1.2 µM -33% | [3]; at 3.7 µM -12% | [3]; at 11.0 µM -21% | [3]; at 33.0 µM -1% | [3]; at 100.0 µM 5% | [4]; at 1.2 µM -5% | [4]; at 3.7 µM 7% | [4]; at 11.0 µM -19% | [4]; at 33.0 µM -10% | [4]; at 100.0 µM 2% | [5]; at 1.2 µM -14% | [5]; at 3.7 µM 4% | [5]; [15] 50% | [5]; at 11.0 µM -6% | [5]; at 33.0 µM 8% | [5]; at 50.0 µM -17.1% | [5]; at 100.0 µM 22% | [6]; at 1.2 µM -12% | [6]; at 3.7 µM -7% | [6]; [15] 0% | [6]; at 11.0 µM -4% | [6]; at 33.0 µM -9% | [6]; [16] 7% | [6]; at 50.0 µM -10.1% | [6]; at 100.0 µM -20% | [7]; at 1.2 µM -35% | [7]; at 3.7 µM -35% | [7]; at 11.0 µM -31% | [7]; at 33.0 µM -30% | [7]; at 100.0 µM -23% | [8]; [15] 13% | [8]; [16] 7% | [8]; at 50.0 µM -10.6% | [9]; at 1.2 µM -12% | [9]; at 3.7 µM 1% | [9]; at 11.0 µM 9% | [9]; at 33.0 µM 13% | [9]; at 100.0 µM 8% | [10]; [15] 9% | [10]; [16] 12% | [10]; at 50.0 µM 27.6% | [11]; at 1.2 µM -19% | [11]; at 3.7 µM -12% | [11]; [15] 11% | [11]; at 11.0 µM -14% | [11]; at 33.0 µM 3% | [11]; [16] 11% | [11]; at 50.0 µM -1% | [11]; at 100.0 µM 7% | [12]; at 1.2 µM -23% | [12]; at 3.7 µM -21% | [12]; at 11.0 µM -15% | [12]; at 33.0 µM -4% | [12]; at 100.0 µM -8% | [13]; [15] 4% | [13]; [16] 12% | [13]; at 50.0 µM -48.5% | [14]; at 1.2 µM -23% | [14]; at 3.7 µM -1% | [14]; at 11.0 µM -9% | [14]; at 33.0 µM -12% | [14]; at 100.0 µM -12%

CCCCS/C(=C(/C#N)C(N)=O)c1cc2c([nH]1)CCCC2
active: [1]; at 100.0 µM 72% | [11]; [16] 71% | [11]; at 50.0 µM 83.5% | [11]; at 100.0 µM 81%
inactive: [1]; at 1.2 µM 24% | [1]; at 3.7 µM 26% | [1]; at 11.0 µM 33% | [1]; at 33.0 µM 40% | [2]; at 1.2 µM -9% | [2]; at 3.7 µM 0% | [2]; at 11.0 µM -8% | [2]; at 33.0 µM -12% | [2]; at 100.0 µM 56% | [3]; at 1.2 µM 11% | [3]; at 3.7 µM 13% | [3]; at 11.0 µM 11% | [3]; at 33.0 µM 22% | [3]; at 100.0 µM 31% | [4]; at 1.2 µM -7% | [4]; at 3.7 µM -21% | [4]; at 11.0 µM -21% | [4]; at 33.0 µM -14% | [4]; at 100.0 µM 49% | [5]; at 1.2 µM 25% | [5]; at 3.7 µM 23% | [5]; [15] 16% | [5]; at 11.0 µM 24% | [5]; at 33.0 µM 28% | [5]; [16] 30% | [5]; at 50.0 µM 41.2% | [5]; at 100.0 µM 48% | [6]; at 1.2 µM -8% | [6]; at 3.7 µM -22% | [6]; [15] -1% | [6]; at 11.0 µM -17% | [6]; at 33.0 µM -34% | [6]; [16] 13% | [6]; at 50.0 µM 62.4% | [6]; at 100.0 µM 52% | [7]; at 1.2 µM -11% | [7]; at 3.7 µM -9% | [7]; at 11.0 µM -13% | [7]; at 33.0 µM -16% | [7]; at 100.0 µM 62% | [8]; [15] 9% | [8]; [16] 31% | [8]; at 50.0 µM 60.5% | [9]; at 1.2 µM -21% | [9]; at 3.7 µM -19% | [9]; at 11.0 µM -18% | [9]; at 33.0 µM -32% | [9]; at 100.0 µM 56% | [10]; [15] 8% | [10]; [16] 24% | [10]; at 50.0 µM 54.2% | [11]; at 1.2 µM -37% | [11]; at 3.7 µM -36% | [11]; [15] 4% | [11]; at 11.0 µM -30% | [11]; at 33.0 µM -6%
